{"source": "PubChem BioAssay", "key": {"[1]": {"test": "growth inhibition, single agent or in combination, cell-based, chromothripsis tumors, cisplatin or BGB combos (AID 1671449);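 note: cells exposed for 96 hours; 0% = vehicle DMSO and 100% = killing by high DMSO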", "conditions": "LFS_MB_P medulloblastoma cells, measured here: combination with cisplatin, stronger effect = higher value"}, "[2]": {"test": "growth inhibition, single agent and combos, cell-based, chromothripsis tumors, cisplatin or BGB combos (AID 1671450);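 note: cells exposed to compound for four days; 0% = vehicle DMSO and 100% = cell killing by high DMSO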", "conditions": "HDN33 neuroblastoma cells, stronger effect = higher value"}, "[3]": {"test": "growth inhibition, single agents and combos, ICB984, cell-based, cisplatin or BGB combos, synergistic combos for chromothripsis tumors (AID 1671451; call rule not given here;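 note: cells exposed for 96 hours before readout; 0% = vehicle DMSO and 100% = killing by high DMSO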)", "conditions": "ICB984 medulloblastoma cells, drug combinations, stronger effect = higher value"}, "[4]": {"test": "growth inhibition, single agents and combos, HTB85, cell-based, BGB or cisplatin IC20 combos, synergistic combos for chromothripsis tumors (AID 1671453);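 note: cells exposed for 96 hours before readout; 0% = vehicle DMSO and 100% = high DMSO killing control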", "conditions": "HTB85 osteosarcoma cells, drug combinations, stronger effect = higher value"}, "[5]": {"test": "growth inhibition, MDA-MB-436, cell-based, BGB or cisplatin combos, synergistic combos for chromothripsis tumors (AID 1671458; call rule not given here;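 note: cells exposed for 96 hours; 0% = vehicle DMSO and 100% = killing by high DMSO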)", "conditions": "MDA-MB-436 breast carcinoma growth inhibition, drug combinations, stronger effect = higher value"}, "[6]": {"test": "BT084 cell growth, single and combined drugs, ICGC_MB145, cisplatin and BGB IC40 combos (AID 1671461);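 note: cells exposed to drugs for 96 hours; 0% = vehicle DMSO and 100% = high DMSO full killing control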", "conditions": "BT084 medulloblastoma cells, drug combinations, stronger effect = higher value"}, "[7]": {"test": "RCMB18 cell growth, single agent and combined, cisplatin and BGB IC40 combos (AID 1671462);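 note: cells exposed to compound for four days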", "conditions": "RCMB18 medulloblastoma cells, stronger effect = higher value"}, "[8]": {"test": "CRL1545 cell growth, single agent and combined, cisplatin and BGB IC20 combos (AID 1671464);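 note: cells exposed to compound for 96 hours before readout; 0% = vehicle DMSO and 100% = high DMSO killing control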", "conditions": "CRL1545 osteosarcoma cells, stronger effect = higher value"}, "[9]": {"conditions": "measured here: with BGB IC20 combination, at 0.5 µM"}, "[10]": {"conditions": "measured here: with cisplatin IC20 combination, at 0.5 µM"}}, "note": "Several values for one entry are separate records, joined by “and”; a condition that tells them apart may be missing. Identical values can stand only once. Activity calls are given as the source filed them. Cut-off read from the data, not from the text of the source, unless noted: active = inhibition above about 80%; inactive = the rest."}
{"compound": "C/C(=C\\C(=O)Nc1ccccc1C(=O)O)c1ccc2ccccc2c1", "values": [{"measurement": "inhibition", "setting": "[1]; at 0.5 µM", "result": "113% and 3.01%"}, {"measurement": "inhibition", "setting": "[1]; at 5 µM", "result": "13.4% and -26.4%"}, {"measurement": "inhibition", "setting": "[2]; BGB combo, at 5 µM", "result": "-23.7% and -49.5%"}, {"measurement": "inhibition", "setting": "[2]; at 0.5 µM", "result": "-19.3% (inactive) and -46.7% (inactive)"}, {"measurement": "inhibition", "setting": "[2]; cisplatin combo, at 5 µM", "result": "-7.72% and -22.6%"}, {"measurement": "inhibition", "setting": "[2]; [9]", "result": "-14.6% and -44.4%"}, {"measurement": "inhibition", "setting": "[2]; [10]", "result": "-15.2% and -49.7%"}, {"measurement": "inhibition", "setting": "[2]; single agent, at 5 µM", "result": "-14% and -26%"}, {"measurement": "inhibition", "setting": "[3]; BGB IC20 combo, at 0.005 µM", "result": "-36.5% and -10.3%"}, {"measurement": "inhibition", "setting": "[3]; BGB IC40 combo, at 0.005 µM", "result": "5.4% and -31%"}, {"measurement": "inhibition", "setting": "[3]; BGB IC40 combo, at 0.05 µM", "result": "-10.6% and -21.5%"}, {"measurement": "inhibition", "setting": "[3]; at 0.5 µM", "result": "-6.99% (inactive) and -24.5% (inactive)"}, {"measurement": "inhibition", "setting": "[3]; cisplatin combo, at 0.05 µM", "result": "-10.6% and -25.9%"}, {"measurement": "inhibition", "setting": "[3]; cisplatin combo, at 0.5 µM", "result": "-7.39% and -29.2%"}, {"measurement": "inhibition", "setting": "[3]; cisplatin combo, at 5 µM", "result": "6.72% and -34%"}, {"measurement": "inhibition", "setting": "[3]; measured here: 5 uM single agent, at 5 µM", "result": "-9.64% and -30.6%"}, {"measurement": "inhibition", "setting": "[4]; at 0.5 µM", "result": "-22.4% (inactive) and -26.8% (inactive)"}, {"measurement": "inhibition", "setting": "[4]; measured here: with BGB IC20, at 0.5 µM", "result": "-27.7% and -32.5%"}, {"measurement": "inhibition", "setting": "[4]; measured here: with BGB IC20, at 5 µM", "result": "-14.9% and -24.4%"}, {"measurement": "inhibition", "setting": "[4]; measured here: with cisplatin IC20, at 0.5 µM", "result": "-22.7% and -28.1%"}, {"measurement": "inhibition", "setting": "[4]; measured here: with cisplatin IC20, at 5 µM", "result": "-19.8% and -17.3%"}, {"measurement": "inhibition", "setting": "[4]; single agent, at 5 µM", "result": "-20.6% and -16.3%"}, {"measurement": "inhibition", "setting": "[5]; at 0.5 µM", "result": "-3.17% (inactive) and -21% (inactive)"}, {"measurement": "inhibition", "setting": "[5]; measured here: BGB combination, at 0.5 µM", "result": "-3.42% and -32.5%"}, {"measurement": "inhibition", "setting": "[5]; measured here: BGB combination, at 5 µM", "result": "-2.03% and -11.9%"}, {"measurement": "inhibition", "setting": "[5]; measured here: cisplatin combination, at 0.5 µM", "result": "-4.64% and -12.8%"}, {"measurement": "inhibition", "setting": "[5]; measured here: cisplatin combination, at 5 µM", "result": "-4.62% and -6.3%"}, {"measurement": "inhibition", "setting": "[6]; at 0.5 µM", "result": "-6.83% (inactive) and -5.19% (inactive)"}, {"measurement": "inhibition", "setting": "[6]; cisplatin combination, at 0.5 µM", "result": "-15% and -25.6%"}, {"measurement": "inhibition", "setting": "[6]; cisplatin combination, at 5 µM", "result": "-24.9% and -2.65%"}, {"measurement": "inhibition", "setting": "[6]; measured here: BGB IC40 combination 0.05 uM, at 0.05 µM", "result": "-17.8% and 7.75%"}, {"measurement": "inhibition", "setting": "[6]; single agent, at 5 µM", "result": "11.2% and -10.1%"}, {"measurement": "inhibition", "setting": "[7]; at 0.5 µM", "result": "-1.42% (inactive) and -24.1% (inactive)"}, {"measurement": "inhibition", "setting": "[7]; cisplatin combo, at 5 µM", "result": "5.73% and -10.2%"}, {"measurement": "inhibition", "setting": "[7]; measured here: BGB IC40 combination, at 0.05 µM", "result": "-5.49% and -16.6%"}, {"measurement": "inhibition", "setting": "[7]; measured here: combination with cisplatin, at 0.5 µM", "result": "-31.4% and -50.1%"}, {"measurement": "inhibition", "setting": "[7]; single agent, at 5 µM", "result": "-4.52% and -12.1%"}, {"measurement": "inhibition", "setting": "[8]; at 0.5 µM", "result": "-35.2% (inactive) and -65.1% (inactive)"}, {"measurement": "inhibition", "setting": "[8]; [9]", "result": "-24.4% and -56.6%"}, {"measurement": "inhibition", "setting": "[8]; [10]", "result": "-40.6% and -72.1%"}, {"measurement": "inhibition", "setting": "[8]; single agent, at 0.05 µM", "result": "-15.5% and -44.7%"}, {"measurement": "inhibition", "setting": "[8]; single agent, at 5 µM", "result": "-12.5% and -53.7%"}]}
